In PubChem BioAssay (Tox21):
Records with an inconclusive call do not appear. Activity calls are given as the source filed them. Unless noted, calls follow the shape of the dose curve; as a rule, active = well fitted curve in the direction sought with a large enough effect in the repeat runs; inconclusive = weak or mixed curves; inactive = no such curve, though single readings can be large; an effect the other way counts as inactive or inconclusive.

Experiments:
[1] = qHTS assay to identify small molecule agonists of the sonic hedgehog signaling (Shh) pathway (AID 1259368; calls by dose curve; also: nearly all actives have a fitted effect of over 15% in size; also: potency is read from the fitted curve at half-maximal effect)
In short: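 Mouse fibroblast (NIH/3T3) reporter cells with stably integrated Gli1-Luc were treated 24 hr with compound; firefly luciferase luminescence served as the read-out.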

[2] = target: Estrogen receptor beta (Homo sapiens) (UniProt Q92731); experiment: qHTS assay to identify small molecule agonists of the estrogen receptor beta (ER-beta) signaling pathway (AID 1259377; active = well fitted activation curve with a large enough effect in the signal ratio in the repeat runs, not every such curve was filed as active; the % refers to the signal ratio)
Sequence of Estrogen receptor beta (Homo sapiens) (Q92731 whole entry, looked up): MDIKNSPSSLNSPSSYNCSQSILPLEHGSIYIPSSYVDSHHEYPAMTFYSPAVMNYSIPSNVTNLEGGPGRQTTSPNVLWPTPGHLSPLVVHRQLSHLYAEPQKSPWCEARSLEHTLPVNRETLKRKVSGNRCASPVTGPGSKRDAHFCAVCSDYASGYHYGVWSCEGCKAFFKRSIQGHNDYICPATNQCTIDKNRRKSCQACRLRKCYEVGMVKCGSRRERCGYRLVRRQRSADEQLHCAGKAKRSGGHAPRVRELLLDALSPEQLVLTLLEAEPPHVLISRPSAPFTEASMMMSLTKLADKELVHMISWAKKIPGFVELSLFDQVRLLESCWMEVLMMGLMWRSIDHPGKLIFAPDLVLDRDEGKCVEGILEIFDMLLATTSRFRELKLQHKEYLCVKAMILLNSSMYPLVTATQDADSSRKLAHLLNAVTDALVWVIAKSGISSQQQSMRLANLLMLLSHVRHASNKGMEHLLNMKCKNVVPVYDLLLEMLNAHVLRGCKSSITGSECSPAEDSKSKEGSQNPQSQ
In short: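 In HEK293T cells bearing a UAS-beta-lactamase reporter under ER-beta control, DMSO-delivered compounds were incubated for 16 hr at 37C. Activity was detected as fluorescence 2 hours after LiveBLAzer B/G FRET substrate addition.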

[3] = target: Estrogen receptor beta (Homo sapiens) (UniProt Q92731); experiment: qHTS assay to identify small molecule antagonists of the estrogen receptor beta (ER-beta) signaling pathway (AID 1259378; active = well fitted inhibition curve with a large enough effect in the signal ratio in the repeat runs, not every such curve was filed as active; the % refers to the signal ratio)
In short: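 ER-beta-UAS-bla HEK293T (GripTite) cells in 2% charcoal-stripped FBS medium were preincubated 6 hr at 37C, dosed with compound, then stimulated with 1 nM E2 (final) for 16 hr; beta-lactamase reporter read by B/G FRET fluorescence after 2 hr substrate loading.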

[4] = qHTS assay to identify small molecule agonists of the androgen receptor (AR) signaling pathway in the presence of an antagonist - cell viability counter screen (AID 1259379); also: nearly all actives have a fitted effect of over 25% in size; also: potency is read from the fitted curve at half-maximal effect
In short: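 A CellTiter-Fluor read-out measured viability of MDA-kb2 reporter cells (MMTV promoter with AR and GR response elements). Treatment: nilutamide 3.0uM final with compounds at 15 concentrations, 16 hr, 37C, 0% CO2.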

[5] = qHTS assay to identify small molecule agonists of the estrogen receptor beta (ER-beta) signaling pathway - cell viability counter screen (AID 1259380); also: nearly all actives have a fitted effect of over 30% in size; also: potency is read from the fitted curve at half-maximal effect
In short: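 Cells used were ER-beta-UAS-bla HEK293T in medium with 2% charcoal-stripped FBS. They were treated for 16 hr at 37C. Viability came from CellTiter-Glo luminescence.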

[6] = target: Estrogen receptor (Homo sapiens) (UniProt P03372); experiment: qHTS assay to identify small molecule agonists of the estrogen receptor alpha (ER-alpha) signaling pathway in the presence of an antagonist (AID 1259383; calls by dose curve; also: nearly all actives have a fitted effect of over 15% in size; also: potency is read from the fitted curve at half-maximal effect; as to activation: top concentration of the series differs between compounds)
Sequence of Estrogen receptor (Homo sapiens) (P03372 whole entry, looked up): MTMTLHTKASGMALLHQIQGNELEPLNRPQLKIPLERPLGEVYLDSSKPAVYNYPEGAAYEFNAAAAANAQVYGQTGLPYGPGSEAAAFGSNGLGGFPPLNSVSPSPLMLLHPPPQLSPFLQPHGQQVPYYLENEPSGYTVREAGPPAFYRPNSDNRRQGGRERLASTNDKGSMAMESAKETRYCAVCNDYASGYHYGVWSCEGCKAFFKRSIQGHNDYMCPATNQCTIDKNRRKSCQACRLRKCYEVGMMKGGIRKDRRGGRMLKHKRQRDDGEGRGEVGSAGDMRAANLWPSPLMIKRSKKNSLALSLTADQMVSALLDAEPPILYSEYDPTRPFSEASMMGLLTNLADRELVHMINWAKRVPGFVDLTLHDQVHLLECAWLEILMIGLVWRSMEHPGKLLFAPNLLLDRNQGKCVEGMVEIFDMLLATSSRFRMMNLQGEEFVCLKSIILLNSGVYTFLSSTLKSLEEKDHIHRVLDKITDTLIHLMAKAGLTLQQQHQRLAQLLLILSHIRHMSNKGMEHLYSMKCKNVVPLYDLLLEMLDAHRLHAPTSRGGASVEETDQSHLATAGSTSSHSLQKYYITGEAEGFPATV
In short: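 Using VM7Luc4E2 cells seeded 24hr before treatment, antagonist ICI-182,780 (10.0nM final) was added, followed by compounds at 15 concentrations. Plates incubated 22hr; ONE-Glo luminescence quantified reporter activity.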

[7] = qHTS assay to identify small molecule agonists or antagonists of the thyroid stimulating hormone receptor (TSHR) signaling pathway - wild type cell line counter screen (AID 1259384; calls by dose curve)
In short: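 Wild-type HEK293 cells were plated 18 h at 37 C/5% CO2, pin-dosed with compound plus Ro20-1724 medium, held 30 min at room temperature, then given cAMP-d2 and anti-cAMP-cryptate; fluorescence was read after 1 h. Fifteen concentrations, triplicate.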

[8] = target: Thyrotropin receptor (Homo sapiens) (UniProt P16473); experiment: qHTS assay to identify small molecule antagonists of the thyroid stimulating hormone receptor (TSHR) signaling pathway (AID 1259385; calls by dose curve; also: nearly all actives have a fitted effect of over 20% in size; also: potency is read from the fitted curve at half-maximal effect)
Sequence of Thyrotropin receptor (Homo sapiens) (P16473 whole entry, looked up): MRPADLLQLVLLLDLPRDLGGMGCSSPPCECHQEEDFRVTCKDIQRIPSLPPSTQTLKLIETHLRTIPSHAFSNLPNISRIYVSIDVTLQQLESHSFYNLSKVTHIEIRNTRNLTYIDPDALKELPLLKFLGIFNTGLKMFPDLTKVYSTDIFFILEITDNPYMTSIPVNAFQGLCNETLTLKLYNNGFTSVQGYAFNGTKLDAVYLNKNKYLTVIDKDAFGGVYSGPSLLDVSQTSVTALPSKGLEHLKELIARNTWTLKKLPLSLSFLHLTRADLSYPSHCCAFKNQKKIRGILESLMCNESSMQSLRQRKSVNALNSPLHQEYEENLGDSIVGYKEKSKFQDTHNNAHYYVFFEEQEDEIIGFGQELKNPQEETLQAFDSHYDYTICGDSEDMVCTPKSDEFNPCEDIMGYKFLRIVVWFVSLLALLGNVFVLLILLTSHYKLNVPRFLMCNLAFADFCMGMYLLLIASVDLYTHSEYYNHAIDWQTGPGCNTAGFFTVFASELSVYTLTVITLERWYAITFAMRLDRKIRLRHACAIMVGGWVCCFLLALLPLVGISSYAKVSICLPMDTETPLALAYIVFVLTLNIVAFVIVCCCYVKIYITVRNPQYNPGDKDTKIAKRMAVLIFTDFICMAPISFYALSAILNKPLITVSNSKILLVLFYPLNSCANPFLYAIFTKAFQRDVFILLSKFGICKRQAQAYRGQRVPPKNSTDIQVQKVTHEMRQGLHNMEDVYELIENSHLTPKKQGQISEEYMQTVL
In short: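 TSHR-HEK293 cells were plated and held 18 h at 37C/5% CO2, then given compound plus Ro20-1724 and stimulated with TSH at 1.5 ng/mL final. After 30 min at room temperature, cAMP was detected with cAMP-d2/anti-cAMP-cryptate (1 h) by fluorescence.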

[9] = qHTS assay to identify small molecule agonists of the estrogen receptor alpha (ER-alpha) signaling pathway in the presence of an antagonist - cell viability counter screen (AID 1259386);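 also: cells exposed to compounds for 22 h at 37 °C before the viability read; nearly all actives have a fitted effect of over 30% in size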; also: potency is read from the fitted curve at half-maximal effect
In short: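 ICI-182,780 at 10.0nM final accompanies the compound titration (15 concentrations, 22hr, 37C) on VM7Luc4E2 cells. The CellTiter-Fluor fluorescence readout runs in the same wells as the luciferase assay.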

[10] = target: Progesterone receptor (Homo sapiens) (UniProt P06401); experiment: qHTS assay to identify small molecule agonists of the progesterone receptor (PR) signaling pathway (AID 1346784; calls by dose curve; also: nearly all actives have a fitted effect of over 30% in size)
Sequence of Progesterone receptor (Homo sapiens) (P06401 whole entry, looked up): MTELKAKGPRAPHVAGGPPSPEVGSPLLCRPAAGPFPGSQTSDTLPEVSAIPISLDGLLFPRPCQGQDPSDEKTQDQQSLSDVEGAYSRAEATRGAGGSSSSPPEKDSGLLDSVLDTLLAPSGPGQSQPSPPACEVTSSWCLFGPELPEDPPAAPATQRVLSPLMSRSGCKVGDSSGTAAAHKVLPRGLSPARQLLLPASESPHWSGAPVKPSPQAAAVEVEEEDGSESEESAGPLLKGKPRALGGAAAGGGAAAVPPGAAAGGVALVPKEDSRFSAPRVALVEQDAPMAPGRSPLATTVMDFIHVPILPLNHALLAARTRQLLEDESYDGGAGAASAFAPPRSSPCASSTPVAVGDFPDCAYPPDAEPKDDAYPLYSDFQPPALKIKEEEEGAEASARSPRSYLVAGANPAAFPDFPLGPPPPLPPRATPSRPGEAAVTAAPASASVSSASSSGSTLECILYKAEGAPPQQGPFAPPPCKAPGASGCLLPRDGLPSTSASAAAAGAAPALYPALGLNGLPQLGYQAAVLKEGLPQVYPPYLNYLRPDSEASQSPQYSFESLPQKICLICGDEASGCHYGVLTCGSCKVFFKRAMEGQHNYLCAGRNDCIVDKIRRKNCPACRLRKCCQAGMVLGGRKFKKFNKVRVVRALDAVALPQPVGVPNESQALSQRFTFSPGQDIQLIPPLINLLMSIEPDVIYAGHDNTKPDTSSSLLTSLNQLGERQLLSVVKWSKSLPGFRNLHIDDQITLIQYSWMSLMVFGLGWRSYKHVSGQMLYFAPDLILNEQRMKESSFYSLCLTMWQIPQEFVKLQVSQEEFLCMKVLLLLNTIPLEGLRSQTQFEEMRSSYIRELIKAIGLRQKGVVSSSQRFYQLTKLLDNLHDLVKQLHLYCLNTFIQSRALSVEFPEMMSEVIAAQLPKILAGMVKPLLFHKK
In short: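 Using charcoal-stripped serum (2%) to limit endogenous steroids, PR-UAS-bla HEK 293T cells received compounds for 16 hr at 37C after 6 hr plating; beta-lactamase FRET fluorescence was recorded following 2 hr substrate loading at room temperature.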

[11] = target: Progesterone receptor (Homo sapiens) (UniProt P06401); experiment: qHTS assay to identify small molecule antagonists of the progesterone receptor (PR) signaling pathway (AID 1346795; active = well fitted inhibition curve with a large enough effect in the signal ratio in the repeat runs, not every such curve was filed as active; the % refers to the signal ratio; also: potency is read from the fitted curve at half-maximal effect)
In short: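 Inhibition of R5020-induced (1 nM final) beta-lactamase reporter signal in PR-UAS-bla HEK293T cells was scored by FRET fluorescence after overnight (16 hr) compound treatment.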

[12] = qHTS assay to identify small molecule antagonists of the progesterone receptor (PR) signaling pathway - cell viability counter screen (AID 1346798); also: nearly all actives have a fitted effect of over 50% in size; also: potency is read from the fitted curve at half-maximal effect
In short: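 ATP content as viability readout: CellTiter-Glo luminescence, 30 min room temperature, in PR-UAS-bla HEK293T cells after 16 hr compound/R5020 treatment at 37C and 5% CO2.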

[13] = qHTS assay to identify small molecule agonists of the progesterone receptor (PR) signaling pathway - cell viability counter screen (AID 1346799; calls by dose curve; also: nearly all actives have a fitted effect of over 45% in size; also: potency is read from the fitted curve at half-maximal effect)
In short: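 Cytotoxicity in PR-bla HEK293T cells: 16 h compound, 37C; CellTiter-Glo added post-FRET read; luminescence after 30 min RT.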

[14] = qHTS assay to identify small molecule antagonists of the TGF-beta/Smad signaling pathway - cell viability counter screen (AID 1346824); also: nearly all actives have a fitted effect of over 50% in size; also: potency is read from the fitted curve at half-maximal effect
In short: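 SBE-bla HEK 293T cells were plated overnight at 37 C, then given compounds in DMSO plus TGF-beta1 (added as 0.25 ng/mL solution) for 5 hr. After the bla read, CellTiter-Glo was added to the same wells and luminescence read after 30 min at room temperature.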

[15] = qHTS assay to identify small molecule agonists of the TGF-beta/Smad signaling pathway - cell viability counter screen (AID 1346829); also: nearly all actives have a fitted effect of over 45% in size; also: potency is read from the fitted curve at half-maximal effect
In short: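 CellTiter-Glo luminescence readout; SBE-bla HEK 293T cells, overnight plating, compound 5 hr at 37 C/5% CO2, then bla substrate 2 hr RT, then CellTiter-Glo 30 min RT.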

[16] = target: Thyrotropin-releasing hormone receptor (Homo sapiens) (UniProt P34981); experiment: qHTS assay to identify small molecule antagonists of the thyrotropin-releasing hormone receptor (TRHR) signaling pathway (AID 1346877; active = well fitted inhibition curve with a large enough effect in the repeat runs, not every such curve was filed as active; also: series mostly up to about 51 µM)
Sequence of Thyrotropin-releasing hormone receptor (Homo sapiens) (P34981 whole entry, looked up): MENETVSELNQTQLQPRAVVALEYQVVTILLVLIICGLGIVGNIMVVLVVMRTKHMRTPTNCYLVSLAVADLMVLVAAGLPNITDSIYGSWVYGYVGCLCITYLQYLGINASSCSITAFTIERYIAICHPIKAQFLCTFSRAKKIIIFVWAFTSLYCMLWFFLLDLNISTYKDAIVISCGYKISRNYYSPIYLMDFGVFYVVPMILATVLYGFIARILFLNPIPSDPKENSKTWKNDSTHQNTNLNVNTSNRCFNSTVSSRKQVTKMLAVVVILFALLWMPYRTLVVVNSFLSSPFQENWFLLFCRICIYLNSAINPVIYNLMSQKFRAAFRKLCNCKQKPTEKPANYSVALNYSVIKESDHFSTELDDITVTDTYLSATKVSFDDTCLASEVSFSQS
In short: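 Screening used HEK293 cells engineered with TRHR, with a brief 5 min room-temperature compound exposure preceding addition of TRH to 1 nM. The read-out was kinetic calcium-dye fluorescence, concentration-response from 15 doses in triplicate.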

[17] = qHTS assay to identify small molecule antagonists of the estrogen receptor beta (ER-beta) signaling pathway - cell viability counter screen (AID 1259382); also: nearly all actives have a fitted effect of over 55% in size; also: potency is read from the fitted curve at half-maximal effect
In short: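 Agonist-stimulated (1nM E2) ER-beta-UAS-bla HEK293T cells are incubated with library compounds for 16 hr at 37C. Cell viability is then assessed in the reporter-assay wells by adding CellTiter-Glo and reading luminescence after 30 min.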

[18] = qHTS assay to identify small molecule agonists of the TGF-beta/Smad signaling pathway (AID 1346859; active = well fitted activation curve with a large enough effect in the signal ratio in the repeat runs, not every such curve was filed as active; the % refers to the signal ratio; also: series mostly up to about 77 µM)
In short: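 Stable Smad binding element-beta-lactamase HEK 293T cells; 5 hr compound exposure at 37 C under 5% CO2; 2 hr room-temperature substrate step; fluorescence excited at 405 nm, collected at 460 nm and 530 nm.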

[19] = target: Androgen receptor (Homo sapiens) (UniProt P10275); experiment: qHTS assay to identify small molecule agonists of the androgen receptor (AR) signaling pathway in the presence of an antagonist (AID 1259381; calls by dose curve; also: nearly all actives have a fitted effect of over 15% in size)
Sequence of Androgen receptor (Homo sapiens) (P10275 whole entry, looked up): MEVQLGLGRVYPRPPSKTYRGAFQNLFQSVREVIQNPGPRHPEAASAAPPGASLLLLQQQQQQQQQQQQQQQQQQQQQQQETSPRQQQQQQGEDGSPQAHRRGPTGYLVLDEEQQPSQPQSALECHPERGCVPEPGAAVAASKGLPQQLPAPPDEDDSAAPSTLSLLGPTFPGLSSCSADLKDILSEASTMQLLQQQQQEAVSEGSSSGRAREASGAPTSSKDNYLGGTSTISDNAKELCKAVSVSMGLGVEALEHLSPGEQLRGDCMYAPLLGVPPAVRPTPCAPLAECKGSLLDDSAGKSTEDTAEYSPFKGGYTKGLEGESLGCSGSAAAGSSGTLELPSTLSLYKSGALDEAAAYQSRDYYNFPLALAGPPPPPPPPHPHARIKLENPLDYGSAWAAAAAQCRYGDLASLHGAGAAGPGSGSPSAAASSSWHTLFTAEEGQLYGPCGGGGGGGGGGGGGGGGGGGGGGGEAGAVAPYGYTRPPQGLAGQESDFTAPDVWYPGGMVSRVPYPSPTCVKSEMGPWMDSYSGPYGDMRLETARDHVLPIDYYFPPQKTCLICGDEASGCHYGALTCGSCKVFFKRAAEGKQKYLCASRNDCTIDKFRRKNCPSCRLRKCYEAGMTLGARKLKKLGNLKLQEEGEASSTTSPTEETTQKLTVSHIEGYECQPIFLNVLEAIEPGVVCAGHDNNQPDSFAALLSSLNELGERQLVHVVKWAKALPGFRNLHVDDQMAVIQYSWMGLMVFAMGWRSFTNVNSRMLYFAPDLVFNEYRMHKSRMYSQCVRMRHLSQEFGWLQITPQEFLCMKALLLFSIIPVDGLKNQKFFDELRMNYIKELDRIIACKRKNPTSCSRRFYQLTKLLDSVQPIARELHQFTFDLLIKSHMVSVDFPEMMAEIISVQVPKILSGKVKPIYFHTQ
In short: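 Using human MDA-kb2 cells with an MMTV promoter–luciferase construct (AR and GR response elements), agonist activity is scored under 3.0uM nilutamide (final) co-treatment; 16hr incubation, 37C, luminescence readout via ONE-Glo.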

[20] = qHTS assay to identify small molecule antagonists of the sonic hedgehog signaling (Shh) pathway (AID 1259369; calls by dose curve; also: potency is read from the fitted curve at half-maximal effect; nearly all actives have a fitted effect of over 45% in size)
In short: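 Conditioned medium drives Shh signalling in 3T3Gli1-Luc cells; compounds in DMSO co-applied, 24hr at 37 C, then luciferase luminescence.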

Measured: Potency

O=C(CCCN1CC=C(n2c(=O)[nH]c3ccccc32)CC1)c1ccc(F)cc1
active: [5] 13.3 µM
not listed: [17] | [18] | [19] | [20]
inactive: all other assays above

CC(C)c1nc(CN(C)C(=O)N[C@H](C(=O)N[C@@H](Cc2ccccc2)C[C@H](O)[C@H](Cc2ccccc2)NC(=O)OCc2cncs2)C(C)C)cs1
active: [5] 15 µM | [17] 21.1 µM | [9] 13.3 µM | [12] 29.8 µM | [13] 26.6 µM
not listed: [2] | [3] | [11] | [19] | [20]
inactive: all other assays above

N#CCCN(CCO)CCO
not listed: [2] | [3] | [11] | [18] | [19] | [20]
inactive: all other assays above

Cc1cccc(O)c1N
inactive: [1] | [4] | [7] | [8] | [12] | [14] | [15] | [18] | [16]

COc1ccccc1N1CCN(CCCCNC(=O)c2ccc(-c3ccc(C(C)=O)cc3)cc2)CC1
active: [8] 18.8 µM
not listed: [2] | [3] | [4] | [11] | [16] | [19] | [20]
inactive: all other assays above

CC(CN(C)C)C(C)(O)Cc1ccc(Cl)cc1 (stereo not given)
active: [13] 16.8 µM
not listed: [2] | [3] | [5] | [10] | [11] | [15] | [17] | [20]
inactive: all other assays above

CC[C@]1(O)C[C@H]2CN(CCc3c([nH]c4ccccc34)[C@@](C(=O)OC)(c3cc4c(cc3OC)N(C=O)[C@H]3[C@@](O)(C(=O)OC)[C@H](OC(C)=O)[C@]5(CC)C=CCN6CC[C@]43[C@@H]65)C2)C1
not listed: [2] | [3] | [4] | [5] | [11] | [12] | [13] | [20]
inactive: all other assays above

Nc1ccc(N=Nc2ccccc2)c(N)c1
inactive: [6] | [10] | [12] | [13] | [14] | [15] | [18] | [16]
active: [1] 1.34 µM | [4] 26.7 µM | [5] 26.7 µM

CCOC(=O)[C@H](CCc1ccccc1)N[C@@H](C)C(=O)N(CC(=O)O)C1Cc2ccccc2C1
active: [5] 6.68 µM | [17] 11.9 µM | [12] 6.68 µM
inactive: [1] | [4] | [6] | [9] | [10] | [15] | [18] | [16]

Nc1nc2ccc([N+](=O)[O-])cc2s1
active: [9] 54.5 µM
inactive: [1] | [7] | [14] | [18] | [16]

CC(CC1c2ccccc2CCc2ccccc21)CN(C)C (stereo not given)
inactive: [1] | [4] | [6] | [9] | [10] | [13] | [15] | [18]
active: [5] 33.5 µM | [17] 21.1 µM | [12] 23.7 µM

O=c1cc(-c2ccccc2)oc2ccc3ccccc3c12
active: [20] 5.45 µM | [5] 24.3 µM | [6] 686 nM | [12] 21.7 µM | [13] 19.3 µM | [14] 13.8 µM | [15] 13.8 µM
inactive: [3] | [4] | [7] | [16]

COc1cc(N)c(Cl)cc1C(=O)NC1CCN(CCCOc2ccc(F)cc2)CC1OC (stereo not given)
active: [5] 5.96 µM | [11] 29.8 µM
not listed: [2] | [3] | [4] | [8] | [19] | [20]
inactive: all other assays above

C/C=C\C/C=C/CCCCCCCCOC(C)=O
inactive: [1] | [4] | [6] | [7] | [8] | [9] | [10] | [18] | [16]
active: [5] 61.1 µM
